Test results reported in ChEMBL document CHEMBL1157539, “Thousands of chemical starting points for antimalarial lead identification” (Nature, 2010).

Key:
Assay type in all cases: functional
Plasmodium falciparum [1] = assay: GSK_TCMDC: Inhibition of Plasmodium falciparum 3D7 in whole red blood cells, using parasite LDH activity as an index of growth. Test compounds present at 2uM
Plasmodium falciparum [2] = assay: GSK_TCMDC: Inhibition of Plasmodium falciparum Dd2 in whole red blood cells, using parasite LDH activity as an index of growth. Test compounds present at 2uM
HepG2 = assay: GSK_TCMDC: Percent inhibition of human HepG2 cell line. Test compounds present at 10uM.

| SMILES | Inhibition (Plasmodium falciparum [1]) [%] | Inhibition (Plasmodium falciparum [2]) [%] | Inhibition (HepG2) [%] |
| --- | --- | --- | --- |
| O=C(Nc1ccc(F)cc1)NC1CCN(c2ccnc3cc(Cl)ccc23)CC1.O=C(O)C(F)(F)F | 97 | 57 | 10 |
| O=C(Cc1cccc(Cl)c1)Nc1cccc(-c2c[nH]c3nc(Nc4cccc(O)c4)ncc23)c1.O=C(O)C(F)(F)F | 100 | 74 | 23 |
| O=C(NC1CC1)c1ccc(Cn2c(SCc3cccc(Cl)c3)nc3ccccc3c2=O)cc1 | 90 | 70 | 2 |
| CN(C)C(=O)c1ccc(CN(Cc2ccc(OC(C)(C)C)cc2)Cc2ccc3c(c2)OCCO3)cc1 | 95 | 96 | 0 |
| CCCc1ccc(S(=O)(=O)Nc2ccc3c(c2)CCC3)cc1 | 96 | 0 | 8 |
| O=C(Nc1cccc(F)c1)NC1CCN(CCCCCNC(=O)C2CC2c2ccc(Cl)c(Cl)c2)CC1 (stereo not drawn) | 100 | 12 | 41 |
| CCOC(=O)c1c(C)noc1Nc1cccc(C)c1C | 98 | 0 | 8 |
| CN(CCNCc1ccc(-c2cccc(-c3nc4ccccc4[nH]3)c2)cc1)S(C)(=O)=O.O=C(O)C(F)(F)F | 100 | 29 | 9 |
| Cl.O=C(Nc1cccc(Cl)c1Cl)N1CCc2cc3nccc(N4CCN5CCC[C@H]5C4)c3cc21 | 98 | 100 | 9 |
| COc1ccccc1-n1c(SCC(=O)Nc2ccccc2F)nc2cccnc21 | 96 | 88 | 0 |
| Fc1ccc(C=NN=c2cc[nH]c3ccc(C(F)(F)F)cc23)cc1 | 90 | 6 | 22 |
| Cc1cccc2nc(-c3ccc(-c4ccc(CNCCCN5CCCC5=O)cc4)cc3)[nH]c12.O=C(O)C(F)(F)F | 100 | 47 | 7 |
| O=C(Nc1cccc(-c2cccc(-c3nc4cc(C(F)(F)F)ccc4[nH]3)c2)c1)c1ccncc1 | 100 | 61 | 52 |
| CC(C)(C)CC(C)(C)c1ccc(O)c(C(=O)Nc2cccc([N+](=O)[O-])c2)c1 | 95 | 97 | 49 |
| CC(C)(C)n1nnnc1C(c1cccnc1)N(Cc1ccccc1)Cc1ccc(Cl)cc1 (stereo not drawn) | 96 | 17 | 0 |
| C=CC(=O)Nc1ccc(Cl)cc1C(O)c1ccccc1 (stereo not drawn) | 100 | 5 | 0 |
| OC(CNCCc1ccccc1)Cn1c2ccc(Cl)cc2c2cc(Cl)ccc21 (stereo not drawn) | 98 | 96 | 53 |
| C=C[C@H]1CN(CCCCCCC)CC[C@H]1CCNc1ccnc2ccc(OC)cc12 | 95 | 81 | 99 |
| O=C(Nc1ccc2c(c1)CCN2C1CCN(Cc2csc3ccccc23)C1)c1ccco1 (stereo not drawn) | 95 | 95 | 0 |
| O=C(Nc1ccccc1N1CCOCC1)c1ncoc1-c1ccccc1C(F)(F)F | 89 | 60 | 0 |
| Oc1ccc2ncnc(Nc3ccc(OCc4cccc(F)c4)c(Cl)c3)c2c1 | 100 | 30 | 24 |

| SMILES | Inhibition (Plasmodium falciparum [1]) [%] | Inhibition (Plasmodium falciparum [2]) [%] | Inhibition (HepG2) [%] |
| --- | --- | --- | --- |
| O=C(Nc1ccc(O)c(-c2nc3ccccc3[nH]2)c1)c1ccc([N+](=O)[O-])cc1 | 97 | 45 | 0 |
| Cc1cc(N/N=C/c2cccc([N+](=O)[O-])c2)c2ccc(F)cc2n1 | 100 | 98 | 0 |
| Cc1cccc2nc(-c3cccc(-c4ccc(NC(=O)c5cccnc5)cc4)c3)[nH]c12 | 100 | 45 | 64 |
| COc1ccc(S(=O)(=O)NCCCC2CCN(CCCCCNC(=O)C=Cc3ccc(Cl)c(Cl)c3)CC2)cc1 | 85 | 12 | 24 |
| O=C(Nc1cccc(F)c1)NC1CCN(c2ccnc3cc(Cl)ccc23)C1.O=C(O)C(F)(F)F (stereo not drawn) | 100 | 64 | 13 |
| CCOc1ccc2c(=NN=Cc3cccc(OC)c3OC)cc(C)[nH]c2c1 | 100 | 85 | 4 |
| O=C(C=Cc1ccc(Cl)c(Cl)c1)NCCCCCN1CCCC(CCCNC(=O)c2sc3ccccc3c2Cl)C1 (stereo not drawn) | 88 | 32 | 82 |
| NCCCN(Cc1ccc(Cl)c(Cl)c1)C(=O)Nc1ccc(Cl)c(Cl)c1 | 93 | 41 | 100 |
| O=C(Cc1c[nH]cn1)Nc1cccc(-c2ccc(-c3nc4ccccc4[nH]3)cc2)c1 | 99 | 72 | 7 |
| O=C(Nc1c(F)cccc1F)c1cccc(-c2nn3ccccc3c2-c2ccnc(Nc3cccc(-c4cnco4)c3)n2)c1 | 95 | 94 | 96 |
| O=C(NCc1ccc(F)cc1)Nc1ccc(-c2cccc(-c3nc4cc(F)ccc4[nH]3)c2)cc1 | 100 | 99 | 31 |
| Cl.Cn1ccc(-c2cccc(Nc3ccnc4cc(-c5nccs5)ccc34)c2)n1 | 100 | 94 | 39 |
| COc1cc(Nc2ccnc3ccc(C(C)(C)C)cc23)cc(OC)c1OC | 100 | 80 | 12 |
| O=C(Nc1ccc(CCN2CCC(c3nc(COCC(F)(F)F)c(-c4ccccc4)o3)CC2)cc1)c1ccc(F)cc1 | 86 | 3 | 9 |
| CCc1ccc(CN2CCC(CNC(=O)c3cc(-c4ccccc4Cl)cs3)C2)cc1.O=C(O)C(F)(F)F (stereo not drawn) | 98 | 0 | 14 |
| CCCCc1ccc(-c2nc(NC(=O)Nc3[nH]c(-c4ccccc4)nc3C(=O)OCC)c(C(=O)OCC)[nH]2)cc1 | 95 | 26 | 0 |
| CC[C@H](C)CNC(=O)c1cncc(-c2ccc(CNC3CCCC3)cc2)c1.O=C(O)C(F)(F)F | 97 | 5 | 0 |
| CC(C)N(CCOc1ccc2c(c1)N(C(=O)Nc1ccc(Cl)c(Cl)c1)CC2)C(C)C.O=C(O)C(F)(F)F | 100 | 39 | 15 |
| CC(C)CCCC(C)(C)NC[C@@H](O)[C@H](Cc1ccccc1)NC(=O)c1cc(NC(C)C)cc(N2CCCCS2(=O)=O)c1F.O=CO | 98 | 99 | 11 |
| Cc1ccc(S(=O)(=O)n2cc(-c3ccnc(N)c3)c3cc(Br)cnc32)cc1 | 98 | 31 | 8 |
| Cc1[nH]c(C)c(-c2ccc(OCCSc3ccncc3)cc2)c(=O)c1Br | 95 | 95 | 0 |

| SMILES | Inhibition (Plasmodium falciparum [1]) [%] | Inhibition (Plasmodium falciparum [2]) [%] | Inhibition (HepG2) [%] |
| --- | --- | --- | --- |
| Cc1ccc(CNC(=O)[C@H](Cc2ccccc2)Nc2cc(C)nc(NCCc3ccc(F)cc3)n2)cc1.O=C(O)C(F)(F)F | 98 | 22 | 10 |
| Cl.O=C(C(=O)c1ccc(Nc2ccnc3cc(-c4ccccn4)ccc23)cc1)c1ccccc1 | 93 | 34 | 22 |
| Br.c1ccc(-c2ccc(-c3csc(Nc4ccncc4)n3)cc2)cc1 | 100 | 97 | 30 |
| O=C(O)C(F)(F)F.O=[N+]([O-])c1cccc(CNC2CCN(Cc3ccc(-c4ccccc4)cc3)CC2)c1 | 100 | 96 | 25 |
| O=C(O)C(F)(F)F.Oc1ccc(CCNc2nc(NCc3cccc(OCc4cccc(F)c4)c3)nc(N3CCNCC3)n2)cc1 | 86 | 0 | 27 |
| CCS(=O)(=O)c1ccc(OC)c(Nc2nccc(-c3c(-c4cccc(NC(=O)c5c(F)cccc5F)c4)nn4ncccc34)n2)c1 | 87 | 88 | 27 |
| Cl.N#Cc1cccc(/C=C/C(=O)NC2CCC(CCN3CCc4ccc(-c5cnccn5)cc4CC3)CC2)c1 (stereo not drawn) | 93 | 47 | 22 |
| CC(=O)N1CCC(C(=O)Nc2ccc(-c3cccc(-c4nc5cccc(C)c5[nH]4)c3)cc2)CC1 | 84 | 27 | 85 |
| CS(=O)(=O)Cc1ccc(Nc2nccc(-c3c(-c4cccc(NC(=O)c5c(F)cccc5F)c4)nn4ncccc34)n2)cc1 | 97 | 93 | 86 |
| COc1ccc(F)cc1-c1ccccc1CNC(=O)CN(C)S(=O)(=O)c1cc(C)cc(Cl)c1C | 92 | 73 | 0 |
| Cc1cc(-c2ccc(CNC3Cc4ccccc4C3)cc2)ccc1S(=O)(=O)NCCN1CCCC1.O=C(O)C(F)(F)F | 100 | 73 | 99 |
| Cc1cc(F)ccc1Nc1nc(N(C)c2ccccc2)c2cc(OCCN(C)C)ccc2n1 | 94 | 55 | 37 |
| CCc1ccc(-n2c(NC(=O)c3ccccc3)nc3ccc(S(=O)(=O)NC(C)C(C)C)cc32)cc1 (stereo not drawn) | 88 | 0 | 48 |
| CN(C)S(=O)(=O)c1ccc(N2CCN(CCC3(c4cccc(F)c4)CCN(C(=O)C(C)(C)C)CC3)CC2)c2nonc12 | 91 | 85 | 8 |
| CC(C)CCN(Cc1cncn1Cc1cccc(C(F)(F)F)c1)C(=O)c1cncc(-c2ccccc2)c1 | 100 | 4 | 15 |
| Cc1nc(N)nc(N)c1-c1cc(Cl)c(N)c(Cl)c1 | 94 | 2 | 62 |
| Br.CC(C)(C)c1ccc(OCCCON2C(=N)N=C(N)NC2(C)C)c(C(C)(C)C)c1 | 93 | 97 | 64 |
| Cc1cc(=NN=Cc2ccc(F)cc2)c2cc(C(F)(F)F)ccc2[nH]1 | 100 | 99 | 2 |
| O=C(Nc1ccc(-c2cccc(-c3nc4cc(F)ccc4[nH]3)c2)cc1)c1cnn2cccnc12 | 98 | 25 | 10 |
